Assay results taken from the supplement of paper PMC6555819.

test system: VDR:RXRa (NR concentration 270 nM, RXRa partner concentration 90 nM); assay: PBM binding z-score (relative to random genomic background probes); higher = stronger binding; sequences stand for … in GC…GCGATTGACAGCGTAGAATGAAGG
Experimental: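 Protein-binding microarray (Agilent 4x180K custom design, double-stranded 60-nt probes: 5' GC cap, 34-nt variable region, 24-nt constant primer region; full probe sequence given). Purified or IVT nuclear receptor:RXRα heterodimers (3:1 NR:RXRα, mostly 270:90 nM) or homodimers were incubated for 1 h in PBS with 2% milk and no ligand, then detected with Alexa488 antibodies. Fluorescence from o1-orientation probes (~5 replicates averaged) was converted to z-scores against 500 random hg19 background probes. Variable regions are seed direct-repeat (DR0–DR5) sites, all their single-nucleotide variants and half-site ablations.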

Sequence | PBM binding z-score
ACTATTAGTTGACTTAGCGCAACCGATACGACGC | 0.0494
CCTACTAGGTCATGGTCAGCTAATCTACAGTATG | 1.8
CAAACTAGGTCAAGGACAAAGTCGGTTTGTGCCA | 1.79
CAAACTAGGTCCAGAGGTCAAAGTCCGCTTCCCG | 5.14
TCGAGTTGGTTACCAATGGGGCATTCAGCTTTCT | -0.461
TTACCAAGGTGGAGGTCGTTGATCCCTCTGTAGA | 1.65
ATCTCTAGGTAAAGACAGTTCAGTGAATGCAAAT | 1.53
CGAACCAGGTCAAGGACAGTGAATCTCCGCACGC | 2.22
ATCGAAAGGTCGACGAGATGAGTATACACCGTTT | 2.46
GTACCAAGGTGAAGAGGTCGTTGATGAGTAGGCG | 2.71
AGAACGAGGGCAATGAGTTAATAGCACGGGTGGC | 4.04
CCTGCTAGGTCAATGGTGAGCTAAAGCAGCTCGC | 0.217
GGAAGGAGGGCAAAGTTGATAGCATCTGTCGACG | 0.964
TTACCAAGGTGAAAAGTCGTTGATGCACGCCTTG | 0.0875
TGTCAAAGTTCAAAGATAACGTAAGTATCCACAC | 4.23
TCATATAGGTAAATGCTAGGTGAAATTCCGATCT | 0.761
ATCCAAAGGTCGACGAGGTGAGTATACACCGTTT | 5.23
CGTCAAAGTTCGAGGTAACGTAACAGAAAGCAGC | 1.32
TCTGCTAGGTCAGTTGGTCAGCTACCGAGCTGCC | 0.106
ATCTGTAGGTTACATCCGGGTCATTCAGGCTATG | 4.16

Sequence | PBM binding z-score
CCTATTGGGCCATTCAGAGGTCATTGATCATATG | 3.98
CCTAGTTGGTCAGGAGGACACACACCGGATATGA | 0.204
GCAGACAGGTGAAACGCAGCTAACTCAGGGTGGC | -0.847
TCGAGTAGGTTGCCAATGGGGCATTCAGCTTTCT | -0.316
ATCGAAAGATCGAGGTGAGTATAGAGAAAGGGAA | -0.327
CCTCGGAGGACAACAGGAGGTCAGAGATGCCAGA | 2.29
GCAGACAGGTGAAACGCAGGAAACTCAGGGTGGC | -0.533
GCGACTGGGGCAAAGCAGGTTACGATAAGGTTGG | 0.0646
CGTCAAAGTTCAACAAAGGTAACGTAAAGCACGC | 4.46
GCTGCTAGGTCAGGGTGGTCAGCTAACGGGTACG | 1.25
TCCAGCAGGCCAGAGGGTCACTCAAGAGGTACGG | 1.34
AATACAGGGTCATCGCAGGCCAGAGTACGCACAG | 5.31
TCGAGTAGGTTACCAATGGGCCATTCAGCTTTCT | 0.0845
AGTCAAAGCTCAGGACGAGGTAACGTAAAGCACG | -0.317
CTCGAAAGATCGGTTGAGGTGAGTATACGGATAA | -0.152
AGAATGAGGTTATACGTAGTTCAGGGAAGAAAGT | 3.09
CCTACTGGGCCAAGGTCATTGATCAGTCAAAGCA | 3.15
CCTTACGGGTCACTCCGGGTTATAGCATCGGAGT | 4.18
ATATGTAGGTAATCGGGTCATTCAGTTTGCGCAT | 4.7
CTAGACAGGTGAGAAGGTAACTCAGCCTCGATTA | -0.342
